Here are results for nine molecules from PubChem BioAssay (Tox21).

A short description of assay [1]: qHTS assay for small molecule agonists of the p53 signaling pathway - cell viability (AID 651633; calls by dose curve;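 further: p53RE-bla HCT reporter cells with a stable beta-lactamase p53 reporter; series mostly up to about 83 µM; nearly all actives have a fitted effect of over 30% in size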). The method in brief: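 p53RE-bla cells were treated with compound for 16 hours at 37 C. Cytotoxicity was then measured as CellTiter-Glo luminescence after 30 min at room temperature.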
(In general: qHTS replaces the single test concentration by a dilution series.)

A short description of assay [2]: qHTS assay for small molecules that induce genotoxicity in human embryonic kidney cells expressing luciferase-tagged ATAD5 - cell viability (AID 651634; calls by dose curve; further: nearly all actives have a fitted effect of over 25% in size). Summed up: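 After 15.5 hr incubation with compound at 37C, 5% CO2, HEK293T ATAD5-luciferase cells received CellTiter-Fluor reagent; fluorescence intensity was quantified following 30 min at 37C.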
A short description of assay [3]: qHTS assay for small molecule disruptors of the mitochondrial membrane potential (AID 720635). Further: potency means the concentration at half of the fitted maximal effect. The method in brief: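 HepG2 cells exposed to compound 1 hr at 37C, then Mito-MPS dye 30 min. Ratio read of aggregate (540/590 nm) versus monomer (490/535 nm) fluorescence.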
Assay [4] in a line: qHTS assay to test for compound auto fluorescence at 590 nm (red) in HepG2 cells (AID 720674). The method in brief:
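HepG2 cells, 2,000 per well in MEM with 10% FBS, attached overnight at 37 C, then got 23 nL compound or DMSO. After 1 hr at 37 C, 5% CO2, red fluorescence was read at 540/590 nm against Rose Bengal sodium as reference.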

Assay [5] can be described thus: qHTS assay to test for compound auto fluorescence at 460 nm (blue) in HEK293 cells (AID 720678). Summed up:
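Cells were seeded and left to adhere for 4-5 hr at 37C. Compounds were then pin-transferred. After an overnight incubation at 37C under 5% CO2, intrinsic fluorescence at 405/460 nm was measured and referenced to triamterene.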

The nature of assay [6]: qHTS assay to test for compound auto fluorescence at 590 nm (red) in HEK293 cells (AID 720679). The method in brief:
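Each well held 2,000 HEK293 cells in medium containing 10% dialyzed FBS. Following 4-5 hr attachment at 37C, 23 nL test compound or DMSO was added; plates sat overnight, and red fluorescence (540/590nm) was recorded.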

Assay [7] can be described thus: qHTS assay to test for compound auto fluorescence at 535 nm (green) in HEK293 cells (AID 720680).
Assay [8] is described as follows: qHTS assay to test for compound auto fluorescence at 460 nm (blue) in HEK293 cell free culture (AID 720681). The method in brief: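 Compounds were added to cell-free DMEM with 10% FBS and fluorescence read directly. The blue channel used 405 nm excitation and 460 nm emission, with triamterene as the reference fluorophore.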
Assay [9] is described as follows: qHTS assay to test for compound auto fluorescence at 535 nm (green) in HEK293 cell free culture (AID 720682). The method in brief:
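DMEM + 10% FBS, cell-free; cpd or DMSO pinned in; Ex485/Em535 read; output as fluorescein-equivalent signal.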

Assay [10] can be described thus: qHTS assay to test for compound auto fluorescence at 590 nm (red) in HepG2 cell free culture (AID 720684). Summed up:
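Auto fluorescence equivalency versus Rose Bengal sodium, red channel Ex/Em 540/590 nm; compounds in cell-free MEM/10% FBS; DMSO vehicle control.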

Assay [11] can be described thus: qHTS assay to test for compound auto fluorescence at 460 nm (blue) in HepG2 cell free culture (AID 720685). Summed up: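 Cell-free plates of MEM plus 10% FBS received 23 nL compound or DMSO vehicle; blue-channel (405/460 nm) intensity scored against triamterene as reference fluorophore.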
The nature of assay [12]: qHTS assay to test for compound auto fluorescence at 460 nm (blue) in HepG2 cells (AID 720687). Summed up: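 HepG2 cells in MEM with 10% FBS, attached overnight at 37 C, were exposed to compound or DMSO for 1 hr at 37 C, 5% CO2. Blue fluorescence was read at 405/460 nm, with triamterene as reference fluorophore.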
The target of assay [13] is Glucocorticoid receptor (Homo sapiens) (UniProt P04150). Description: qHTS assay to identify small molecule agonists of the glucocorticoid receptor (GR) signaling pathway (AID 720691; active means well fitted activation curve with a large enough effect in the signal ratio in the repeat runs, not every such curve was filed as active; the % refers to the signal ratio). The method in brief: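 Cells: GR-bla HeLa, endogenous GR with stably integrated GRE-beta-lactamase reporter. Treatment 18 h, 37 C, compounds delivered in DMSO. Detection via LiveBLAzer B/G FRET substrate, 2 h RT, fluorescence intensity.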
Glucocorticoid receptor (Homo sapiens), sequence (P04150 whole entry, looked up): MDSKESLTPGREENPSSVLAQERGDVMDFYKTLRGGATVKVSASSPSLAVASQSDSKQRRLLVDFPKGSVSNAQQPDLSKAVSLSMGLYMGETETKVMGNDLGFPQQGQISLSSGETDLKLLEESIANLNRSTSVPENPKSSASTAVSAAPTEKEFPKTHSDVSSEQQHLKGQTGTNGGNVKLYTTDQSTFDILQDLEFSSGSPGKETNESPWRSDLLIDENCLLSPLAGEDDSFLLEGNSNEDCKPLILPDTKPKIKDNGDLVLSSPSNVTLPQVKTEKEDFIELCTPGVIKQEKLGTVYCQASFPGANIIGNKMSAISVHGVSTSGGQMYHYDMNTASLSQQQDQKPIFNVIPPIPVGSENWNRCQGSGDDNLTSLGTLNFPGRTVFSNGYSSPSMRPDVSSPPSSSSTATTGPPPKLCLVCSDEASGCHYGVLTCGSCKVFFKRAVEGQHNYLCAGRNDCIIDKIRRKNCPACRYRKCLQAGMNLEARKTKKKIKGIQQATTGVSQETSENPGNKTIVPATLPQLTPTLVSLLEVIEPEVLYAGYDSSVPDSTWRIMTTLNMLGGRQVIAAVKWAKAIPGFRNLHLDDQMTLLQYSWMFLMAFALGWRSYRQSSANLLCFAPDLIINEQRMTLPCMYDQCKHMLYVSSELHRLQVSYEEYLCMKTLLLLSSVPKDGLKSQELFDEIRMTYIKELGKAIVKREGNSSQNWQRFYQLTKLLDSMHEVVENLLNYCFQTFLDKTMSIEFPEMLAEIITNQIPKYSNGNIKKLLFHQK

Assay [14] shares this target. Briefly: qHTS assay to identify small molecule antagonists of the glucocorticoid receptor (GR) signaling pathway (AID 720692; active means well fitted inhibition curve with a large enough effect in the signal ratio in the repeat runs, not every such curve was filed as active; the % refers to the signal ratio; further: potency means the concentration at half of the fitted maximal effect). The method in brief:
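Quantitative HTS in antagonist format: HeLa cells expressing endogenous GR and a stably integrated GRE-bla reporter, stimulated with 5 nM dexamethasone (final) alongside test compounds for 18 h.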

A short description of assay [15]: qHTS assay for small molecules that induce genotoxicity in human embryonic kidney cells expressing luciferase-tagged ATAD5 (AID 651632). Further: nearly all actives have a fitted effect of over 15% in size. Summed up: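 Quantitative HTS in HEK293T expressing luciferase-tagged ATAD5, whose levels rise upon DNA damage. Exposure ran 16 hr at 37C and 5% CO2, with luminescence read 30 min after Amplite addition at room temperature.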

Assay [16] can be described thus: qHTS assay to test for compound auto fluorescence at 535 nm (green) in HepG2 cells (AID 720675).
A short description of assay [17]: qHTS assay to test for compound auto fluorescence at 590 nm (red) in HEK293 cell free culture (AID 720683). Summed up:
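Cell-free wells of DMEM with 10% FBS received compound, and intrinsic fluorescence was read at excitation/emission 540/590 nm. Values expressed as equivalence to Rose Bengal sodium.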

A short description of assay [18]: qHTS assay to test for compound auto fluorescence at 535 nm (green) in HepG2 cell free culture (AID 720686).
Assay [19] can be described thus: qHTS assay for small molecule disruptors of the mitochondrial membrane potential - cell viability (AID 720634; calls by dose curve; further: nearly all actives have a fitted effect of over 20% in size; further: potency means the concentration at half of the fitted maximal effect). The method in brief:
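ATP-based luminescent viability readout (CellTiter-Glo, 30 min, room temperature) in HepG2 cells multiplexed with the m-MPI membrane potential dye; compound exposure lasted 1 hr at 37 C.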

Where “and” joins values, the source holds several entries; their conditions need not be identical. Equal entries are not always repeated. Inconclusive results are not listed. Some compounds were tested as several samples or in several runs, with calls that do not always agree. Calls of active or inactive are those of the source. Unless noted, the call rests on the fitted dose curve; in most records, active means well fitted curve in the direction sought with a large enough effect in the repeat runs; inconclusive means weak or mixed curves; inactive means no such curve, though single readings can be large; an effect the other way counts as inactive or inconclusive.
On the % scale 0 is the no-effect control and ±100 the full control effect.

`Cc1ccc(OP(=O)(Oc2ccc(C)cc2)Oc2ccc(C)cc2)cc1`: the Potency result in assay [1], in assay [2], in [13] and in assay [14] was “inactive” in each case. For the same molecule, the Potency in assay [3] was 24.3 µM (active). Also, the molecule was called inactive in assay [4], in assay [5], in [6], in [7], in assay [8] and in [9]. In addition, the molecule was called inactive in assay [10], in assay [11] and in assay [12].
`NC(=S)Nc1ccccc1`: the Potency result in assay [15], in assay [1], in [2], in assay [13] and in assay [14] was “inactive” in each case. In addition, the call in [4], in assay [16], in assay [5], in assay [6], in [7] and in assay [8] was inactive. For the same molecule, the molecule was called inactive in [9], in assay [17], in [10], in [11], in assay [18] and in [12].
`Cc1cc(C)cc(C)c1`: the Potency result in [15], in assay [2], in [19] and in assay [3] was “inactive” each time. Further, the call in [4], in [16], in assay [5], in [6], in assay [7] and in assay [8] was inactive. For the same molecule, the molecule was called inactive in assay [9], in assay [10], in assay [11] and in assay [12].
Take `Oc1cc(Cl)ccc1Cl`: the Potency result in assay [1], in [2], in [19], in assay [13] and in [14] was “inactive” throughout. Also, in assay [3], the Potency is 28.1 µM (active) and 27.3 µM (active). The outcome in assay [16], in assay [5], in assay [6], in assay [7], in assay [8] and in [9] was inactive. The outcome in assay [10], in assay [11], in [18] and in assay [12] was inactive.
Consider `O=S(=O)(Oc1ccc(Cl)cc1)c1ccc(Cl)cc1`, for which the Potency entry in [1], in assay [2], in [19] and in assay [13] was “inactive” in each case. For the same molecule, the Potency in [3] was 31 µM (active) and 12.2 µM (active). The molecule was called inactive in assay [5], in [6], in assay [7], in assay [8], in [9] and in [17]. The molecule was classed as inactive in [10], in assay [11] and in assay [12].
As for `Oc1ccc(-c2ccccc2)cc1`, the Potency entry in assay [1], in [2] and in assay [13] was “inactive” each time. In addition, the Potency is 53.8 µM (active) and 48.6 µM (active) in [19]; 24 µM (active) and 13.7 µM (active) in [3]. In addition, the call in assay [4], in assay [16], in assay [5], in assay [6], in assay [7] and in assay [8] was inactive. Besides, the result in assay [9], in assay [17], in assay [10], in assay [11] and in assay [12] was inactive.
With `N#CC(Br)Br`, the Potency result in assay [1], in [2], in assay [19], in assay [3], in assay [13] and in assay [14] was “inactive” throughout. The molecule was called inactive in assay [4], in assay [16], in assay [5], in [6], in assay [7] and in assay [8]. Moreover, the result in assay [9], in assay [17], in assay [10], in assay [11], in [18] and in [12] was inactive.
Consider `Oc1cc(Cl)c(Cl)cc1Cl`, for which the Potency result in assay [1] and in [2] was “inactive” in each case. The Potency in [3] was 5.96 µM (active) [middle of 4 runs]. Further, the call in assay [4], in assay [5], in [6], in [7], in [8] and in [9] was inactive. Besides, the molecule was classed as inactive in assay [10], in [11] and in [12].
As for `O=C(CCl)c1ccccc1`, the Potency result in assay [1], in assay [2], in assay [19], in assay [3] and in [13] was “inactive” throughout. For the same molecule, the molecule was called inactive in assay [4], in assay [5], in assay [6], in [7], in [8] and in assay [9]. The result in [10], in assay [11], in assay [18] and in [12] was inactive. In assay [14], the Potency entry was “inactive and 54.9 µM (active)”.
